# Most compounds without a hit are left out; they make up all but 2.1% or so of the library.
# S1P2 antag: S1P2 (human) receptor antagonism; O95136; cell-based S1P2 antagonist assay, inhibition at 5 uM; inhibition, % at 5 µM; hit rate 0.21% among 97,000; in the data active = inhibition above about 45%;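 note: CRE beta-lactamase reporter cells expressing human S1P2 stimulated with S1P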
# Target sequence (O95136 whole entry, looked up): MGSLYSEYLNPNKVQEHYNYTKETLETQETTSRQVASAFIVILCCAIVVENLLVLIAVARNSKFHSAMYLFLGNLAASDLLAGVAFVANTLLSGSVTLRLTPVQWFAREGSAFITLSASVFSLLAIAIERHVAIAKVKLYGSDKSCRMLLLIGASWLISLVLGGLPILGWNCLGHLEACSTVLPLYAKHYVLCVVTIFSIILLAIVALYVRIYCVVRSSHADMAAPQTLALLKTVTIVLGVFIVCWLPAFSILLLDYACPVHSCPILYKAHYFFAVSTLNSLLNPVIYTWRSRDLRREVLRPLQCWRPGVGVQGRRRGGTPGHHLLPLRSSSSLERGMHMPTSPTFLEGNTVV
# S1P2 ag: S1P2 (human) receptor agonism | O95136 | S1P2-expressing cell line, agonist reporter read-out | activation, % at 4.5 µM | hit rate 0.46% among 97,000 | AID 729; in the data active = activation above about 16%
# GALR2 agonist: activates the human galanin receptor 2; O43603; GALR2-expressing cells, agonist activation read-out; activation, % (test concentration not listed); hit rate 0.48% among 140,000; AID 803; in the data active = activation above about 5%, passing the limit was not always enough
# GALR2 blocker: GALR2 (human) receptor antagonism | O43603 | GALR2-expressing cells, antagonist mode | inhibition, % at 4 µM | hit rate 0.39% among 140,000 | AID 828; in the data active = inhibition above about 27%;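 note: cells stimulated with galanin 1-16 at roughly its EC80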
# DAT uptake mod: human DAT dopamine uptake with cocaine, either direction. LLC-PK1 hDAT cells, [14C]-dopamine uptake with cocaine IC80; actives deviate in either direction. B-score at 10 µM. hit rate 1.3% among 110,000. AID 449768;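 active = Z score or B-score, a plate-position-corrected score, falls beyond the plate's 99.7% confidence bounds, in either direction; inactive = both scores lie inside the 99.7% bounds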
# A number is an active result; - = inactive; . = no result shown; ! = a repeat was not active.
SMILES,S1P2 antag,S1P2 ag,GALR2 agonist,GALR2 blocker,DAT uptake mod
COc1cccc2c1OCC/C2=N\NC(=O)COc1ccccc1C,.,.,-,-,.
CCOC(=O)c1[nH]c2ccc(F)cc2c1NC(=O)c1cc(OC)c(OC)c(OC)c1,-,18,-,-,-
C=CCSc1nc(-c2ccccc2)c2cc(Cl)ccc2n1,-,-,-,-,-1.6
N=c1c2c(-c3ccccc3)c(-c3ccccc3)n(Cc3ccco3)c2ncn1Cc1ccco1,.,.,5.2,-,-
CC1(OC(=O)C2CCCC2)C(=O)C=C2C=C(C3CC3)OC=C2C1=O (configuration not stated),.,.,.,.,-
CCc1cccc(C)c1NC(=O)CSc1nnc(CCCOc2ccc(Cl)cc2Cl)n1C,.,.,-,-,.
CCOc1ccc(CSC(CC(=O)O)C(=O)O)cc1 (configuration not stated),-,-,-,-,-
COc1ccc(C(=O)N2CCN=C2SCc2cccnc2)cc1OC,-,-,-,-,-
CSc1cc(-c2ccc(Cl)cc2)c(C(=O)NN)s1,-,-,-,-,3.2
O=S(=O)(Nc1nnc(-c2ccccc2)s1)c1ccc(Cl)cc1,-,-,-,-,-3
CC(C)Cc1nc2oc3c(N4CCN(CCO)CC4)ncnc3c2c2c1CCCC2,.,.,-,-,2.4
Cc1nc(CN2CCN(C(=O)c3ccc(Br)cc3)CC2)cs1,-,-,-,-,-
CCOc1cccc(Nc2cc3n(c(=O)n2)CCc2cc(OC)c(OC)cc2-3)c1,-,29,-,-,-
COc1ccccc1N1CCN(c2ccc([N+](=O)[O-])cc2Cl)CC1,.,.,-,-,.
CCOC(=O)C1CCCN(C(=O)COc2ccccc2O)C1 (configuration not stated),-,-,-,-,-
O=c1oc2ccccc2cc1-c1nc2c(s1)CCCC2,-,16,17,-,.
O=C(NCc1ccco1)c1cc2ccc(O)cc2oc1=O,-,82,145,-,-
CCOC(=O)N1CCC(NC(=O)c2ccc3snnc3c2)CC1,.,.,-,-,2.8
COc1ccccc1N1CCN(c2cc(N3CCCC3)nc(C)n2)CC1,-,-,-,-,-
CCOC(=O)c1cc(CC)sc1NC(=O)c1ccc(N2C(=O)CCC2=O)cc1,-,-,-,-,-
Cc1cc(-c2cc(-c3ccc(Cl)cc3)nc(N)c2C#N)co1,-,19,9.9,-,.
Cc1ccc(-c2cc(-c3ccc(Cl)cc3)c(C#N)c(N)n2)o1,-,19,13,-,-
Cc1cccc(-n2c(SCc3cc(=O)n4ccsc4n3)nc3ccccc32)c1,-,26,-,-,.
CCOC(=O)C(C(C)=O)C(c1ccc(OC)cc1)C(C(C)=O)C(=O)OCC (configuration not stated),-,-,-,-,-
C=CCSc1nc2ccccc2n1C(=O)/C=C/c1ccc(OC)c(OC)c1,-,-,-,-,-
SMILES,S1P2 antag,S1P2 ag,GALR2 agonist,GALR2 blocker,DAT uptake mod
COc1ccc(Cc2nc3ccccc3n2CC(=O)N/N=C/c2ccccc2)cc1OC,.,.,-,-,.
CC1=C(C(=O)OCCOc2ccccc2)C(c2ccc(C)o2)C2=C(CC(C)(C)CC2=O)N1 (configuration not stated),-,-,-,-,3.7
Cc1ccc2cc(CN(CCCN3CCOCC3)C(c3nnnn3Cc3ccco3)C(C)C)c(=O)[nH]c2c1C (configuration not stated),-,-,-,-,3.7
CSc1nc(N)c2c(C)c(C)sc2n1,.,.,-,-,.
CSc1cc(-c2ccc(Cl)cc2)n(Cc2ccccc2)c(=O)c1C#N,-,-,438,-,-
COc1ccc2cc(C(=O)NCc3ccco3)c(=O)oc2c1,-,-,-,-,-
CCn1c(=O)cc(SCC(=O)Nc2cc(OC)c(OC)c(OC)c2)c2ccccc21,-,20.0,-,-,-
O=C(CCn1c(=O)oc2ccccc21)N1CCCCCC1,-,-,-,-,-
Cc1cc(C)c(C)c(S(=O)(=O)N2C(=S)NC(=O)C2C(C)C)c1C (configuration not stated),-,-,-,-,-
Brc1ccc(-c2nnc(-c3cccnc3)c3conc23)cc1,-,-,-,-,-
Cc1ccccc1Nc1nc(N)nc(CSc2nc3ccccc3c(=O)n2CCCO)n1,.,.,-,-,2.74
COc1ccc(-n2c(SCC(=O)NCc3ccco3)nc3c([nH]c4ccccc43)c2=O)cc1,-,-,-,-,-
CC1(C)CC(=O)C=C(Nc2ccccc2F)C1,-,-,-,-,-
C=CCSc1nc2ccccc2n1C(=O)/C=C/c1cc(OC)c(OC)c(OC)c1,54,-,-,-,.
CC(=O)Nc1cccc(NC(=O)C2CC(=O)N(c3ccc(C)cc3)C2)c1 (configuration not stated),-,-,-,-,-
COC(=O)c1ccc(NC(=O)C2CC(=O)N(c3ccc(C)cc3)C2)cc1 (configuration not stated),-,-,-,-,-
CCc1ccc(Nc2nnc(SCc3cc(=O)n4ccsc4n3)s2)cc1,-,-,-,-,.
O=C1c2cccc3c([N+](=O)[O-])ccc(c23)C(=O)N1c1ccc(Cl)cn1,71,-,-,-,.
O=C(COc1ccccc1)NC(NC(=S)Nc1ccccc1O)C(Cl)(Cl)Cl (configuration not stated),-,-,-,-,-3.7
CCn1c(C)cc(/C=C2\NC(=O)N(CC(=O)Nc3cccc(C)c3)C2=O)c1C,-,-,-,-,-
O=C(CN1C(=O)NC2(CCc3ccccc32)C1=O)Nc1ccc(N2CCOCC2)cc1 (configuration not stated),-,-,-,-,-
CCCn1nc(C(=O)N2CCc3ccccc3C2)c2ccccc2c1=O,-,-,-,-,-
CCCc1nc2ccccc2c(=O)n1/N=C/c1ccc(O)cc1O,-,-,-,-,-8.8
COc1ccc2[nH]c3c(NCCCN4CCCC4=O)ncnc3c2c1,-,-,-,-,2.92
C(=N\c1nc2ccccc2[nH]1)/c1cccs1,.,.,-,-,-
SMILES,S1P2 antag,S1P2 ag,GALR2 agonist,GALR2 blocker,DAT uptake mod
O=C1COc2ccc(C(=O)c3ccccc3)cc2CN1,-,-,-,-,3.4
O=C(CSc1nc2ccccc2[nH]1)Nc1nc(-c2ccc(Br)cc2)cs1,.,.,-,-,.
Cc1cccc(OCc2nnc(SCC(=O)N3c4ccccc4Sc4ccc(Cl)cc43)o2)c1,.,.,-,-,.
Cc1ccc(NC(=O)NC(=O)CN2C(=O)NC3(CCc4ccccc43)C2=O)c(C)c1 (configuration not stated),-,-,-,-,2.45
O=C1c2[nH]nc(-c3ccccc3O)c2C(c2cccc(Cl)c2)N1Cc1ccco1 (configuration not stated),-,-,-,-,-
COc1cccc(-c2nc(NC(C)C)c3ccccc3n2)c1O,-,-,-,-,-
CCNC(=S)N1CCC(c2nc3ccccc3s2)CC1,-,-,-,-,-
N#CC(c1ccc(Cl)cc1)c1ccc2c(C(F)(F)F)cc(C(F)(F)F)nc2n1 (configuration not stated),69,-,-,-,-3.7
O=C1C2C3C=CC(CO)(O3)C2C(=O)N1c1ccccc1-c1ccccc1 (configuration not stated),.,.,-,75.6,-
Cc1ccc(-c2cc(C(F)F)nc(NCc3cccnc3)n2)cc1,-,-,5.0,-,-
CCCOC(=O)CCc1n[nH]c(=O)[nH]c1=O,-,-,-,-,-

# High-throughput results from PubChem BioAssay.
